These results are taken from PubChem BioAssay (Tox21).

Results filed as inconclusive are left out. Entries that show only a call come without a potency. A structure can be active in one record and inactive in another. Activity calls are given as the source filed them. Calls come from the whole dose curve.
Potency is the fitted concentration of half-maximal effect.

For this experiment, the target named is Acetylcholinesterase (Homo sapiens) (UniProt P22303). In words: Acetylcholinesterase (AChE) small molecule antagonists: fluorescence cell-based qHTS assay (AID 1347398). Note: nearly all actives have a fitted effect of over 50% in size. The following applies: SH-SY5Y cells; Potency: AChE activity; outcome: AChE activity; series mostly up to 115 µM. From the text: National Center for Advancing Translational Sciences [NCATS]
Acetylcholinesterase (Homo sapiens), sequence (P22303 whole entry, looked up): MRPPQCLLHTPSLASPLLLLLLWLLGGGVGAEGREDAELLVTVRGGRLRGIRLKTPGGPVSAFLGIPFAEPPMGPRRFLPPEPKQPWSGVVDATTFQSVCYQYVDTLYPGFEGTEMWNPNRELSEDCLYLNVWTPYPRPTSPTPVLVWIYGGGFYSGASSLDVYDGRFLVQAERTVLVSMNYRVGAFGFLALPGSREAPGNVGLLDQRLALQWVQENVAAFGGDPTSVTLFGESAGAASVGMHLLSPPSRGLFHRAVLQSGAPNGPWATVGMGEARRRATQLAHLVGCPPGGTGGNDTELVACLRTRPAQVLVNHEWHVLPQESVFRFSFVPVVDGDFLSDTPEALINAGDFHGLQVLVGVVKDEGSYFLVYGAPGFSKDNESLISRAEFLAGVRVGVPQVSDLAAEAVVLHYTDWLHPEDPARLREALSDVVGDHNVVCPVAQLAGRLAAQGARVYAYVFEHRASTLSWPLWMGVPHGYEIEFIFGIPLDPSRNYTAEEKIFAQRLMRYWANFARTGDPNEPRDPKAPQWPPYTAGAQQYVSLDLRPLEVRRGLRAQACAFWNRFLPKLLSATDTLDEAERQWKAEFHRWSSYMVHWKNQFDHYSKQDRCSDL
Division of Preclinical Innovation [DPI]
U.S. Environmental Protection Agency [EPA]
National Institutes of Environmental Health Sciences [NIEHS]
National Toxicology Program [NTP]
U.S. Food and Drug Administration [FDA]
Acetylcholinesterase (AChE) is the primary cholinesterase in the body that hydrolyzes a key neurotransmitter, acetylcholine. Inhibition of AChE activity can lead to neurotoxicity. Known inhibitors of AChE include organophosphorous pesticides (OP), chemical warfare agents, drugs, and various phytochemicals.
A homogenous cell-based assay using Amplitetrade mark Fluorimetric Acetylcholinesterase Assay Kit *Green Fluorescence* (AAT Bioquest, Sunnyvale, CA) was used to evaluate the chemicals in the Tox21 10K library that inhibit AChE activity. The assay uses Thiolite Green to quantify the thiocholine produced from the hydrolysis of acetylthiocholine by AChE from the SH-SY5Y cells. AChE can hydrolyze acetylthiocholine to create thiocholine. Thiolite Green is fluorescent when reacting with thiocholine. It has spectral properties similar to those of fluorescein. The fluorescence intensity of Thiolite Green is used to measure AChE activity. Its signal can be easily read by a fluorescence microplate reader at Ex/Em = 490/520 nm.
Tox21 Assay Protocol Summary:
For cell-based AChE assay, 2,000 SH-SY5Y cells in 4 uL/well were dispensed into black, clear-bottom 1536-well plates using a Multidrop Combi (Thermo Scientific) dispenser. The assay plates were incubated overnight at 37 C to allow cells to attach to the wells, followed by the transfer of 23 nL compound or DMSO (vehicle control) by a Pintool station (Wako Automation, CA). The plates were incubated for 30 min at 37 C and 5% CO2, followed by the addition of 4 uL of detection cocktail solution (ThioliteGreen, acetylthiocholine) into each well using Flying Reagent Dispenser (Beckman Coulter, CA) and then following 40 min incubation at room temperature. Fluorescent intensity (Ex/Em = 490/520 nm) was measured using an Envision plate reader (PerkinElmer, MA).
For orientation: In qHTS, concentration-response curves come from the screen itself.
In the case of `Brc1ccc(-c2ccccc2)cc1`, the Potency result is “inactive”. Still for that read-out and setting: to `O=C(OCCOCCOC(=O)c1ccccc1)c1ccccc1` belongs “inactive”. On the same count and under the same terms, to `OCc1ccccc1O` belongs “inactive”; to `CC(N)C12CC3CC(CC(C3)C1)C2` (stereo not given), “inactive”; to `O=C1C=CC(=O)O1`, “inactive”. The same measure, in the same setting: to `CCO/C([O-])=N/c1c[n+](N2CCOCC2)no1` belongs “inactive”. Turning to `CC(C)(O)CCc1ccccc1`, the Potency result was “inactive”. The same measure, in the same setting: to `CC(=O)OCC(COC(C)=O)OC(C)=O` belongs 31.3 µM (active) and inactive; to `CCCCC(CC)COC(=O)CCCCCCCCC(=O)OCC(CC)CCCC` (stereo not given), “inactive”; to `O=C(c1ccc(Cl)cc1)c1ccc(Cl)cc1`, “inactive”. Same read-out and setting: to `O=C(/C=C/c1ccc(O)c(O)c1)O[C@@H](C(=O)O)[C@@H](OC(=O)/C=C/c1ccc(O)c(O)c1)C(=O)O` belongs “inactive”; to `O=C1NCCN1CCO`, “inactive”; to `C=CCNCC=C`, “inactive”.

With `O=C(O)CCCCC1CCSS1` (stereo not given), the Potency result is “inactive”.

Take `CCCC(=O)OCOC(=O)C1=C(C)NC(C)=C(C(=O)OC)C1c1cccc(Cl)c1Cl` (stereo not given): the Potency result was “inactive”.

Turning to `CC(C)C(=O)c1ccccc1`, the Potency entry was “inactive”. The same measure, in the same setting: to `CCCCCCC/C=C/C=O` belongs “inactive”; to `CCCCC/C=C\C/C=C\CCCCCCCC(=O)O`, “inactive”; to `CCCCCCCCCCCCc1ccc(O)cc1`, “inactive”.

For `CCOC(=O)C1OC1c1ccccc1` (stereo not given), the Potency entry is “inactive”. Same read-out and setting: to `CCCCC(CC)COC(=O)c1ccccc1` (stereo not given) belongs “inactive”; to `Cc1oc(=O)oc1CN1CCN(c2cc3c(cc2F)c(=O)c(C(=O)O)c2n3C(C)S2)CC1` (stereo not given), “inactive”; to `N[C@H]1C(O)O[C@H](CO)[C@H](O)[C@@H]1O` (stereo not given in full), “inactive”. The same measure, in the same setting: to `CCc1ccc(C(c2ccc(CC)cc2)C(Cl)Cl)cc1` belongs “inactive”; to `COC(=O)c1ccccc1OC`, “inactive”. On the same count and under the same terms, to `CN=C(NC#N)Nc1ccc(C2=NNC(=O)CC2C)cc1` (stereo not given) belongs “inactive”. As to `CC[N+](CC)(CC(=O)Nc1c(C)cccc1C)Cc1ccccc1`, the Potency result is “inactive”. Same read-out and setting: to `CC(=O)NNC(C)=O` belongs “inactive”. The same measure, in the same setting: to `CCCC/C=C/CCCCO` belongs “inactive”. Still for that read-out and setting: to `O=C(O)[C@@H](O)[C@H](O)[C@H](O)[C@@H](O)C(=O)O` belongs “inactive”; to `CCC(C)(C)C`, “inactive”. Consider `CCn1cc(C(=O)O)c(=O)c2cnc(N3CCCC3)nc21`, for which the activity change, negative = inhibition was 15.4% [at 10.5 µM] (inactive). Consider `CC(C)NC(=O)c1ccccc1N`, for which the Potency result is “inactive”. As to `CCCCCCC(C)O` (stereo not given), the Potency result was “inactive”.

Take `O=S(=O)(O)CCCN1CCOCC1`: the Potency entry was “inactive”. Same read-out and setting: to `CC(=O)CC(=O)Nc1ccccc1C` belongs “inactive”; to `COc1ccc(Nc2ccc(OC)cc2)cc1`, “inactive”; to `CC(C)=CCC[C@](C)(O)[C@@H]1CC=C(C)CC1`, “inactive”. Still for that read-out and setting: to `CCCCCCCCOS(=O)(=O)O` belongs “inactive”; to `C[C@]12CC[C@@H]3c4ccc(O)cc4C[C@@H](CCCCCCCCCS(=O)CCCC(F)(F)C(F)(F)F)[C@H]3[C@@H]1CC[C@@H]2O` (stereo not given in full), “inactive”.
